# Measured values from PubChem BioAssay AID2685 (National Center for Advancing Translational Sciences (NCATS), 2010).
# The whole screen tested about 320,000 compounds, of which about 2,100 (0.66%) were called active. Not shown: some 53% with an inconclusive outcome. Calls follow the shape of the dose curve; as a rule, active = well fitted inhibition curve with a large enough effect in the signal ratio, with a control signal flat (not every such curve was filed as active); inconclusive = small, poorly fitted or top-dose-only effect, or effect the other way, or a change in a side signal; inactive = flat fitted curve, though single readings scatter; the % refers to the signal ratio. This excerpt belongs to a sample that is enriched for actives.
# Assay: qHTS Assay for Lipid Storage Modulators in Drosophila S3 Cells;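 as to cell number change: cells counted by Cell Tracker Red CMTPX staining in the red channel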; as to lipid storage change, negative = inhibition: % is scaled to controls: 0 for no effect and ±100 for the full control effect
# Conditions: BODIPY lipid droplet fluorescence, 18-24 h, cells fed with added oleic acid; cell number change: measured here: cell count max response; series mostly up to 46.1 µM
# Excerpt: NIH Molecular Libraries Probe Production Centers Network [MLPCN] NIH Chemical Genomics Center [NCGC] MLPCN Grant: 1 R03 MH085686-01 Assay Submitter (PI): Beller, Mathias; Max-Planck-Institut fur Biophysikalische Chemie NCGC Assay Overview: Storing lipids as a reservoir for energy or the anabolism of elementary metabolites is a common feature of probably all cells and is conserved from bacteria to humans. The universal cellular lipid storage organelle is the so-called lipid storage droplet (LD). Although ubiquitous, LDs share a simple structure composed of a hydrophobic core that harbors the storage lipids, which is shielded by a droplet-specific phospholipid monolayer to which proteins are attached. The current model of LD biogenesis involves an incorporation of the lipid core into the membrane leaflets of the endoplasmic reticulum (ER) followed by a subsequent budding-like maturation of a LD, which ultimately pinches off. Once released, LD volume can increase by localized lipogenesis or fusion of existing droplet. Storage lipids are re-mobilized enzymatically by lipase activity. Lipase regulation in the adipocyte is heavily studied and involves multiple components including catecholamine signaling, the LD-associated proteins Perilipin and comparative gene identification (CGI-58) and at least two lipases named hormone sensitive lipase (HSL) and adipocyte triglyceride lipase (ATGL). LD regulation outside of the adipocyte is poorly understood and only few components are known. However, there is an urgent need to learn more about ectopic fat depots as mislocalized storage of lipids, for example in the liver or muscle, is an eminent health problem associated with insulin resistance or the metabolic syndrome. We developed a laser-scanning cytometer assay to enable 1,536-well screening and combined the results of the small molecules screen with an RNAi database based on lipid storage.
# Triacsin C (Sigma-Aldrich T-4540), an inhibitor of long-chain fatty acyl CoA synthetase that blocks synthesis of triglycerides, was used as a positive control for lipid under-storage. A total of 23 nL of compound solution of different concentrations were transferred to the assay plates using a Kalypsys pin tool equipped with a 1,536-pin array containing 10-nL slotted pins (FP1S10, 0.457-mm diameter, 50.8 mm long; V&P Scientific). One microliter of oleic acid (400 uM) was added, and the plate was lidded with stainless steel rubber gasket lined lids containing pinholes. […] Fluorescence was detected by excitation of the fluorophores with a 488-nm laser on an Acumen Explorer (TTP Lab Tech). The total intensity in channel 2 (500-530 nm) reflected lipid droplet accumulation. Cells were detected using channel 3 (575-640 nm) with 5-um width and 100-um depth filters. The ratio of the number of objects in PMT channel 2 over the number of objects in PMT channel 3 was also calculated. Percent activity was computed relative to an internal control (100% inhibited lipid droplet deposition due to the presence of 20 uM Triacsin C), which was added to 32 wells/plate.
# Potency is read from the fitted curve at half-maximal effect.
Structure (SMILES),Potency,cell number change [%],"lipid storage change, negative = inhibition"
COc1ccc(C2C3=C(CC(C)(C)CC3=O)N(CC(=O)O)C3=C2C(=O)CC(C)(C)C3)cc1OC,inactive,-17.9,–
CC1CC1C(=O)OCC(=O)NCc1ccccc1Cl (stereo not given),32.6 µM (active),-18.4,–
CCOC(=O)N1CCC(NC(=O)c2ccc(CS(=O)(=O)c3ccccc3C)o2)CC1,inactive,-13.7,–
CC(C)CC(NC(=O)C(NC(=O)OC(C)(C)C)C(C)C)C(N)=O (stereo not given),inactive,1.19,–
COc1nc(NCCN2CCOCC2)nc(Nc2ccccc2)n1,inactive,-13.7,–
CCc1cc2c(=O)c(-c3nc4ccccc4n3C)c(C)oc2c(CN2CCOCC2)c1O,inactive,–,–
COc1ccc(OC)c(NC(=O)CCN2C(=O)c3ccccc3C2=O)c1,inactive,23.6,–
Cc1ccnc(NC(=O)c2ccc([N+](=O)[O-])s2)c1,11.2 µM (active),-22,–
Cc1cc(C)nc(NS(=O)(=O)c2ccc(NC(=O)Nc3ccccc3F)cc2)n1,inactive,-10.1,–
O=C(Nc1cccc(Br)c1)c1ccc(CSc2ccccc2)cc1,inactive,-13.3,–
COc1ccc2sc(-c3ccccc3OC)c(C#CCCO)c2c1,inactive,-1.81,–
COc1ccc(C(=O)NC(=S)NNC(=O)c2ccco2)cc1,inactive,-19.8,–
CCOC(=O)c1cc(C)n(-n2cnnc2)c1C,10.3 µM (active),1.94,–
CCOc1cc(-c2cc(-c3ccc(C)o3)nc(N)c2C#N)ccc1O,inactive,-0.884,–
O=S(=O)(NCC(c1cccs1)N1CCc2ccccc2C1)c1ccccc1 (stereo not given),–,2.02,-15.3% [at 0.0737 µM] (inactive)
CCn1c(=O)c2sccc2n2c(CCCC(=O)N3CCN(c4ccccn4)CC3)nnc12,23.1 µM (active),-5.66,–
CCCN1C(=O)S/C(=C\c2ccc(N3CCOCC3)cc2C)C1=O,inactive,-13.4,–
COc1ccc(OCC(O)CN2CCCCCC2)cc1 (stereo not given),inactive,9.25,–
O=C(Nc1ccccc1)OC(CN1CCCCC1)C(F)(F)F (stereo not given),inactive,-2.34,–
CCOC(=O)c1sc(NC(C)=O)nc1C,inactive,–,–

Structure (SMILES),Potency,cell number change [%],"lipid storage change, negative = inhibition"
Nc1ncc(Br)cc1S(=O)(=O)Nc1cc(C(F)(F)F)cc(C(F)(F)F)c1,0.58 µM (active),-15.9,–
O=C1C(=O)N(CCN2CCOCC2)C(c2ccccn2)/C1=C(/O)c1ccccc1 (stereo not given),inactive,1.37,–
N#Cc1cncc(-c2ccc3c(c2)OCCOCCOCCOCCOCCO3)n1,inactive,3.78,–
COc1cc(C(c2c(C)[nH][nH]c2=O)c2c(C)[nH][nH]c2=O)ccc1OS(=O)(=O)c1ccccc1,inactive,-3.94,–
Cc1coc2c(C)c3oc(=O)c(CCC(=O)NCCC(=O)O)c(C)c3cc12,inactive,7.91,–
O=C(Nc1cc(=O)[nH]c2ncnn12)c1ccccc1,inactive,-8.14,–
Cc1ccc(/C=C2/SC(=S)N(C3CCCCC3)C2=O)o1,inactive,14.1,–
COc1ccc(CC(=O)NCC2CCCN(Cc3ccccc3Cl)C2)cc1 (stereo not given),inactive,-2.61,–
O=C(Cn1c(NCCCO)nc2ccccc21)c1ccc(F)cc1,inactive,11.9,–
CCOc1cc2[nH]c(=O)n(CCc3ccc(OC)c(OC)c3)c(=O)c2cc1OCC,inactive,0.389,–
CC(=O)N1c2ccc(S(=O)(=O)N(C)CC(=O)NC3CCCCC3C)cc2CC1C (stereo not given),inactive,–,–
O=C(CCl)N1N=C(c2ccco2)CC1c1cccs1 (stereo not given),23.1 µM (active),-16,–
COc1ccc(N(CC(=O)N/N=C/c2cccnc2)S(=O)(=O)c2ccc(C)cc2)cc1OC,inactive,-15.9,–
Cc1ccc(O)c(NC(=O)CN(C)S(=O)(=O)c2ccc(Cl)cc2)c1,inactive,2.51,–
Cc1ccc(C)c(OCCC(=O)Nc2cccc(S(=O)(=O)N3CCCCC3)c2)c1,7.31 µM (active),-9.88,–
O=C(c1ccccc1)N1CCCc2ccccc21,inactive,0.741,–
CN(C)c1ccc(/C=N/NC(=O)c2ccccc2O)o1,inactive,–,–
Cc1ccc2c(c1)S/C(=C/c1ccc[n+](CCO)c1)N2C,inactive,5.41,–
CCn1c(=O)n(CC)c2cc(N3CCCC3)c(NC(=O)c3cc(Cl)ccc3OC)cc21,5.8 µM (active),-12.8,–
CC1(C)Cc2c(sc(NC(=O)C(=O)NCC3CCCO3)c2C(N)=O)CO1 (stereo not given),inactive,-4.25,–

Structure (SMILES),Potency,cell number change [%],"lipid storage change, negative = inhibition"
Cc1cc(NC(C)C)n2c(nc3ccccc32)c1C#N,16.4 µM (active),-88.9,–
N#Cc1ccc2c(c1)nc1ccccn12,inactive,11.1,–
COC(=O)c1sc(N)c(C(=O)OC)c1COC(=O)C12CC3CC(CC(O)(C3)C1)C2,inactive,-15.1,–
N#CCCN1CCN(S(=O)(=O)c2ccc(S(=O)(=O)NC3CC3)cc2)CC1,inactive,17.2,–
C#CCOc1ccc(C2C3=C(CC(C)(C)CC3=O)N(CC(=O)O)C3=C2C(=O)CC(C)(C)C3)cc1,inactive,-0.525,–
CC1=C(C#N)C(NC(=O)C2CCCCC2)(C(F)(F)F)C(=O)N1 (stereo not given),inactive,14.5,–
O=C(COc1ccccc1)Nc1ccc(N2CCN(C(=O)c3ccco3)CC2)cc1,inactive,11.5,–
Cc1ccccc1NC(=O)CN1C(=O)N/C(=C\c2ccc(N3CCOCC3)c(F)c2)C1=O,inactive,-7.47,–
O=C1CC(N2CCN(c3ccccc3)CC2)C(=O)N1CCc1ccccc1 (stereo not given),inactive,0.673,–
O=C(NC(N1CCOCC1)C(Cl)(Cl)Cl)c1cc([N+](=O)[O-])cc([N+](=O)[O-])c1 (stereo not given),inactive,–,–
Cc1ccc(S(=O)(=O)N/N=C/c2ccc3nccnc3c2)cc1,inactive,-5.68,–
Cc1ccc(/C=N/n2c(-c3ccccc3)n[nH]c2=S)cc1,inactive,7.92,–
COc1ccccc1CNC(=O)N1CCN(S(=O)(=O)c2ccc(Cl)cc2)CC1,0.13 µM (active),1.35,–
CCCNc1c(NS(=O)(=O)c2ccc(Br)cc2)c(=O)oc2ccccc12,inactive,-47.1,–
Cc1csc(NC(=O)c2ccc(S(=O)(=O)N3CCCC3)cc2)n1,inactive,5.75,–
Cc1nc(CNC(=O)CC2C(=O)NCCN2Cc2ccc(F)cc2)cs1 (stereo not given),inactive,20.2,–
Cc1cc(C)nc(N2CCC(C(=O)O)CC2)n1,inactive,–,–
Cc1ccc(OCCCCN2CCc3ccccc3C2)cc1,inactive,-8.99,–
